# Laboratory results published in the supplement of paper PMC3334620.
# Over roughly 33,000 sequences, “E-score (-0.5 to 0.5)” has its median near -0.016; the highest 2% begin near 0.32. This excerpt belongs to a sample that is enriched for the highest values.
# Biological target: T1, Stp1 (UniProt B3LFK1)
# T1 sequence: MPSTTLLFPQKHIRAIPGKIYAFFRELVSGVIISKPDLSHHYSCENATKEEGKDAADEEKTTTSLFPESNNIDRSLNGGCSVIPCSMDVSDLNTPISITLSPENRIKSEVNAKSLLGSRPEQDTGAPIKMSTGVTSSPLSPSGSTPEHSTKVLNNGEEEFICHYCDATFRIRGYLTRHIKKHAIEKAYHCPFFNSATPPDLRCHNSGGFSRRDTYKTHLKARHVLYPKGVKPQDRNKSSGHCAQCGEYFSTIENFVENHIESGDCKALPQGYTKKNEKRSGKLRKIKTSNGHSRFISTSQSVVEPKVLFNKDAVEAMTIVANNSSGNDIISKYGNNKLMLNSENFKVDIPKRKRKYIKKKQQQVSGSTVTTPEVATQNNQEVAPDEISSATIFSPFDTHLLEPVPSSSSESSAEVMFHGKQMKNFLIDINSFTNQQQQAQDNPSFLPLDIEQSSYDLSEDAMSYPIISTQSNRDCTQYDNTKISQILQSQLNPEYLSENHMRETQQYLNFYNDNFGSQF
# Test: PBM E-score (8-mer binding enrichment) (E-score (-0.5 to 0.5)); higher = stronger / more preferred TF binding
# Conditions: protein concentration: 200 nM; construct: GST-full length
# Method: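 Universal 'all 10-mer' protein binding microarrays (Agilent AMADID 015681) probed with GST-tagged S. cerevisiae TFs (full-length or DBD) made by in vitro transcription/translation (PURExpress), about 100-200 nM. Bound TF was detected with fluorescent anti-GST. Each ungapped 8-mer (which stands for itself and its reverse complement) is scored by the PBM enrichment score (E-score), a modified Wilcoxon-Mann-Whitney statistic from -0.5 to +0.5, computed with the Universal PBM Analysis Suite. Scale: above 0.35 generally sequence-specific binding.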
row,Sequence,PBM E-score
1,CACGCGGA,0.294
2,CACTAAAA,0.123
3,GTGCCGCA,0.483
4,GACGCCAC,0.0288
5,GCGGCGAC,0.434
6,CGCACTCC,-0.172
7,CTAAACTA,-0.0468
8,AACCAAAG,0.0816
9,AGGTACCC,-0.414
10,CAGGCGGC,0.3
11,ACTAAGGA,-0.105
12,GAGGCACC,0.239
13,AGGTGCCA,-0.0228
14,CGACAGGC,-0.0711
15,CACTGCCG,0.336
16,ATCGGCAC,0.297
17,CATCTCAG,-0.0765
18,GCGCCCAA,0.119
19,CAAAACGG,0.308
20,CAACGCCG,0.391
21,GGCGCTAA,0.37
22,CTCGGCGA,0.123
23,CCTGGGCC,-0.181
24,AGTGCCTA,0.21
25,CTCTGAAA,0.0291
26,CCAACAAG,0.00906

row,Sequence,PBM E-score
1,GAACTCCA,-0.0707
2,CATATATA,0.256
3,CCGCGCAG,0.221
4,AACGGCAA,0.432
5,CCGCGCGG,0.469
6,AGGCCTTC,-0.188
7,GAGCCGGA,0.0514
8,CCGTATGA,0.337
9,CGCGCCAC,0.286
10,GCAACAGC,0.0755
11,CGTAATAC,0.186
12,AAGCTACT,-0.0664
13,ACACCTTA,0.0262
14,CTTGCCTC,0.0687
15,AGGCGTAG,-0.0223
16,ACCAACGG,0.173
17,AAGCGCCA,0.0796
18,CCGGTAGG,0.0318
19,AACGGCAG,0.384
20,CCTACTGC,0.107
21,TACAGAAA,0.212
22,AAGGCGCC,0.424
23,CTCCGCCC,-0.192
24,CCGCGTCA,0.214
25,AACGGGCT,-0.293
26,GAGCGGCA,0.44

row,Sequence,PBM E-score
1,TCACCGCA,-0.0824
2,ACGGGGAT,-0.0326
3,AAACGGCT,0.376
4,AGTATATC,0.0639
5,CGGCGATA,0.395
6,ACGTGCGA,0.00881
7,ATTGTGCA,0.162
8,TCCGCAGA,-0.0849
9,AGACCCTC,-0.313
10,CTAGCGCC,0.16
11,GACGGCAC,0.453
12,AATGGCAC,0.275
13,AGGTAAGC,-0.118
14,AAGGCGCG,0.4
15,GGCTGACA,0.0532
16,AGCGCCGA,0.321
17,TACGGCGA,0.473
18,AAACGCCA,0.345
19,CTGCCTCA,-0.0442
20,CTCGGGGC,-0.163
21,AAAGGGAC,-0.055
22,GCAAGGCA,0.38
23,CGCATTAA,0.144
24,CAGCGCGC,-0.00184
25,AGACCATC,-0.131
26,AGTGCCCA,0.0772

row,Sequence,PBM E-score
1,GACGGCCC,0.069
2,TCACGGCA,0.401
3,GCCGGCTA,0.0397
4,CACTGGGG,-0.231
5,ACGGGTTG,-0.0319
6,CCGTGCAA,0.325
7,GCCGTGCC,0.487
8,CAGCGCGA,-0.0618
9,ATGCGGAG,-0.0518
10,CGCGCGCA,0.272
11,GCACGGCC,0.415
12,CGAGTCGA,-0.00477
13,ACCTCCCG,-0.269
14,AAGGCTCA,0.16
15,ATATCTAA,0.0738
16,ACAATCAT,-0.00872
17,CGGCAACC,0.266
18,AACCGCCG,0.324
19,ATTGGCGC,0.189
20,ATGCGAAC,-0.103
21,ATCCGTAC,0.28
22,AGCCTCGG,-0.0283
23,CCACCCAC,0.0467
24,CCGGCAAC,0.0817
25,CGGCGAAC,0.317
26,CGCCGCGA,0.379

row,Sequence,PBM E-score
1,ACTGCCGC,0.412
2,ATACCGCC,0.1
3,AGGGCCGC,0.168
4,TCGTATAA,0.136
5,CCCGCGCC,0.297
6,CGACGCCC,0.0245
7,CGACGGCG,0.353
8,CACGAGGG,-0.253
9,ACCGCGCA,0.0261
10,CTGCGCCA,0.106
11,AGCCACTC,0.0834
12,ACGGCCCA,0.333
13,GACCGAGC,-0.228
14,AACAGCCG,0.255
15,TATCAGAA,0.22
16,ATCACGGC,0.351
17,AGGGCAAT,0.156
18,CATTGGAC,-0.155
19,CCCTTTCC,-0.11
20,CCGAACGC,0.226
21,ATGGGAAC,-0.132
22,GGGCCTGA,-0.296
23,AGGCTCTC,-0.137
24,CCCGGCAG,-0.227
25,AGCGCGCG,0.196
26,AAGCCGGA,0.0672

row,Sequence,PBM E-score
1,GCCGGCAC,0.273
2,CGAAGTGA,0.00778
3,ACCGCTCA,0.0634
4,GCAAGCTA,-0.0537
5,ACAAGATG,-0.052
6,GAGGGTAA,-0.0792
7,CCGGCGTA,0.0906
8,ACTTAGAA,0.0195
9,CACCCTAG,-0.172
10,TAACGGCA,0.31
11,GACGCCGC,0.453
12,GCTGCGAC,-0.089
13,CCTGCGCC,0.295
14,ACAGTCGG,-0.0418
15,CCGAGCCG,0.334
16,AAGATTAA,0.084
17,GCAGGAGA,-0.303
18,CTATCGCC,0.0882
19,ATTGAGGC,0.146
20,CGATAGAC,0.00428
21,AAGCTGTC,-0.113
22,GCCGTGGA,0.402
23,GAGATAGC,-0.111
24,GCGGCCGC,0.373
25,AGTCGATC,-0.128
26,CACGGCCA,0.34

row,Sequence,PBM E-score
1,GACGCCGA,0.304
2,GCTCGCCC,-0.205
3,ATCGCGGC,0.238
4,GGGGCGCA,0.126
5,GTTTATTA,0.0702
6,CATGCCCA,-0.249
7,ACCGTGCA,-0.0437
8,GTGCCCAC,-0.00488
9,CAAATTGC,0.115
10,CGCCCGTA,-0.183
11,ATTACGGA,0.0935
12,AAGCCGTG,0.419
13,GAAGTGCC,0.309
14,AGCTTACA,0.0627
15,GCAGAAAC,0.234
16,CCAGAGAG,-0.245
17,AGCTACTG,-0.229
18,CACGGCGG,0.417
19,TCCGTGAA,0.0172
20,GAGGCAGC,0.0343
